High-throughput results from PubChem.
Pol eta inh-1 – DNA polymerase eta (human) inhibition. Potency, µM (doses to about 114 µM), actives largely listed as inhibitors. actives 1.2% (n = 390,000). Q9Y253. recombinant Pol eta, fluorescent DNA replication assay
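Fluorescent replication assay: 50 nM final substrate added after a 15 min room-temperature compound preincubation with 10 nM enzyme. Signal taken at 0 min and again at 10 min.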
FEN1 inh – inhibitors of human flap endonuclease 1. P39748. Recombinant FEN1 flap cleavage, fluorescence, 15 min. Potency, µM (highest dose often 114 µM), most hits filed as inhibitors. actives 0.35% (n = 390,000); note: nearly all actives have a fitted effect of over 65% in size
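Quantitative HTS format: each compound was titrated, incubated with 10 nM nuclease for 15 min at room temperature, then challenged with flap substrate at 50 nM final. Signal change over 15 min gave concentration–effect curves.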
WRN inhibitor – blocks human WRN helicase. Q14191. WRN helicase unwinding, fluorescent forked duplex, kinetic. Potency, µM (doses to about 114 µM), hits mostly inhibitors. actives 0.46% (n = 360,000); note: nearly all actives have a fitted effect of over 55% in size
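Kinetic red-fluorescence monitoring (525/598 nm) tracks WRN helicase activity after 100 nM fluorophore-quencher forked duplex and 2 mM ATP are added to 20 nM enzyme pretreated 15 min at room temperature with compound.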
POLB inh – blocks human DNA polymerase beta activity. P06746. Pol beta primer extension/strand displacement, fluorescence kinetic. Potency, µM (series often up to 114 µM), usual class: inhibitors. actives 1.3% (n = 340,000). AID 485314
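Pol beta (10 nM) and compounds were preincubated 15 min at room temperature, then 50 nM substrate (final) started primer extension/strand displacement. Reads were taken at 0 and 10 min; concentration-response data were fitted to a four-parameter Hill equation.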
POLI inh – DNA polymerase iota (human) inhibition; Q9UNA4; Potency, µM (top dose mostly 115 µM), usual class: inhibitors; Pol iota fluorescent replication assay, 10 min; actives 1% (n = 390,000)
Target sequence (Q9UNA4 whole entry, looked up): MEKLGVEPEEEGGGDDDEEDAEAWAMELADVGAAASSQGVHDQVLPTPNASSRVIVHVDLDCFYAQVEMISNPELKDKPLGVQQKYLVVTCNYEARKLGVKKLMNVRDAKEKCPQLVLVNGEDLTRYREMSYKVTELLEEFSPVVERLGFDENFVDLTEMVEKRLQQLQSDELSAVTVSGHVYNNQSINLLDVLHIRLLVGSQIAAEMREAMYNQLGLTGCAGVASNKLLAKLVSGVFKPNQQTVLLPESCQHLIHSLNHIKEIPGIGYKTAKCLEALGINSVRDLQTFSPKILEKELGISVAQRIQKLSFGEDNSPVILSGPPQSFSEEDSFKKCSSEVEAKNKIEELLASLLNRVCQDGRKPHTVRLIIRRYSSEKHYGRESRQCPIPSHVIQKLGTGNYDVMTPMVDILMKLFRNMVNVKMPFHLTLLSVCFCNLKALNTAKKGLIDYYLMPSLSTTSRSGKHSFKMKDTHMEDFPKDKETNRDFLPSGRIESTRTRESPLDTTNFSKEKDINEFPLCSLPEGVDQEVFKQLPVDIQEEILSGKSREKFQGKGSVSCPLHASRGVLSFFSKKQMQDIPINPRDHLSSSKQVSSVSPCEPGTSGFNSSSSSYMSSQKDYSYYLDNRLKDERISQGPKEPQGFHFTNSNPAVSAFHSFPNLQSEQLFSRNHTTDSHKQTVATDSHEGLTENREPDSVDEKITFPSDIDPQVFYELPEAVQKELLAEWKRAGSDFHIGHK
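Pol iota at 10 nM preincubated 15 min with compounds at room temperature; reaction started with fluorescent substrate, 50 nM final. Fluorescence read kinetically at 0 and 10 min; buffer-only wells as negative control.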
Pol kappa inh-1 – inhibitors of human DNA polymerase kappa | actives 0.53% (n = 400,000) | Potency, µM (doses to about 107 µM), usual class: inhibitors | purified Pol kappa, fluorescent DNA synthesis assay, 10 min
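10 nM Pol kappa was preincubated with compounds for 15 min at room temperature. Reaction started with 50 nM (final) substrate. Fluorescence read kinetically at 0 and 10 min.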
Pol iota confirm – Inhibitors of human DNA polymerase iota, confirmation; Potency, µM, actives largely listed as inhibitors; Pol iota primer extension, TAMRA/BHQ fluorescence; actives 77% (n = 1,500); shares compounds with Pol kappa inh-1
GALK inh confirm – confirmation of human galactokinase (GALK) inhibitors. Potency, µM (doses to about 115 µM), hits mostly inhibitors. shares compounds with Pol eta inh-1. actives 70% (n = 150). AID 2015. purified GALK, Kinase-Glo ATP depletion luminescence
Redox cycling – redox cycling activity in phenol red-HRP assay; Phenol red-HRP H2O2 redox cycling, absorbance 600 nm; Potency, µM (doses to about 115 µM), usual class: inhibitors; shares compounds with Pol eta inh-1; AID 2035; actives 40% (n = 150)
HEK293 tox – HEK-293 cytotoxicity, GALK inhibitor secondary. shares compounds with Pol eta inh-1. actives 10% (n = 170). Potency, µM (highest dose often 46.1 µM), actives largely listed as inhibitors. HEK-293 viability, ATP luminescence (CellTiter-Glo), 24/48 h. AID 2547
Pol kappa inh-2 – Pol kappa (human) inhibition, cherry-pick confirmation. actives 76% (n = 920). Potency, µM, hits mostly inhibitors. purified Pol-kappa, fluorescent strand-displacement substrate. shares compounds with Pol eta inh-1
Pol eta inh-2 – Pol eta (human) inhibition, cherry-pick confirmation. Potency, µM, usual class: inhibitors. actives 64% (n = 2,600). Pol eta primer extension, TAMRA/BHQ fluorescence, 10 min. shares compounds with Pol eta inh-1
A number is an active result; - = inactive; ? = inconclusive; . = not tested or not shown; [ ] = remark or other dose. The list is not random: actives were taken first. Their share in the collection is about 2.4%. Calls come from the whole dose curve; as a rule, active = well fitted curve in the direction sought with a large enough effect; inconclusive = small, poorly fitted or top-dose-only effect, or another doubt; inactive = no such curve, though single readings can be large; an effect the other way counts as inactive or inconclusive.

SMILES	Pol eta inh-1	FEN1 inh	WRN inhibitor	POLB inh	POLI inh	Pol kappa inh-1	Pol iota confirm	Pol eta inh-2	others
Cc1cc(N(C)C)ccc1/C=C/c1ccnc2ccccc12	.	-	.	.	-	-	.	.
CC1(C)CCC(c2ccc(Cl)cc2)=C(CN2CCN(c3ccc(C(=O)NS(=O)(=O)c4ccc(N[C@H](CCN5CCOCC5)CSc5ccccc5)c(S(=O)(=O)C(F)(F)F)c4)cc3)CC2)C1	.	?	.	.	39.8µM	44.7µM	67	?	Pol kappa inh-2=?
COc1ccc(C2Nc3ccccc3C(=O)N2Cc2ccco2)cc1 (stereo unspecified)	.	-	.	.	-	-	.	.
COc1ccc(SCC(Cc2ccccc2)N2CCN(CCc3ccccc3)CCC2=O)cc1 (stereo unspecified)	.	-	.	.	-	-	.	.
C[n+]1cccc2c(Br)ccc([O-])c21	20µM	-	-[11.6 µM]	28µM	?	-	19	24	GALK inh confirm=47µM;Redox cycling=21µM;HEK293 tox=-
CN(Cc1ccccc1)C(=O)[C@H](Cc1ccc2ccccc2c1)NC(=O)[C@@H]1CCCN1C(=O)Nc1ccccc1[N+](=O)[O-]	.	.	.	.	.	-	.	.
C=C(C)C(=O)OCCOCC	.	.	.	.	.	-[12 µM]	.	.
O=[N+]([O-])c1cc(Cl)ccc1Nc1nc(Nc2ccc(Cl)cc2[N+](=O)[O-])nc(N2CCOCC2)n1	.	-	.	.	-	-	.	.
COc1ccc(C(=O)N/N=C/c2ccc(OC)c(COc3c(F)c(F)cc(F)c3F)c2)cc1	?	-	-[11.6 µM]	50µM	45µM	-	?	.	Pol kappa inh-2=?
NC1=C(Cl)C(=O)c2ccc(S(N)(=O)=O)cc2C1=O	10µM	-	?	.	4µM	-	75	38
O=C1NN(c2ccccc2)C(=O)/C1=C/c1ccc(-c2ccc(C(=O)O)cc2)o1	7.1µM	50µM	50µM	?	3.5µM	18µM	24	27
COc1ccc(C(=O)C[n+]2cc(Br)cc(Br)c2)cc1	.	?	.	.	-	-	.	.
O=C(CCN1C(=O)/C(=C\c2ccco2)SC1=S)Nc1ccc(C(=O)O)c(O)c1	8.91µM	17.8µM	50.1µM	100µM	-	20µM	18.9	5.36	Pol kappa inh-2=4.74
CC(=O)NC(Cc1ccc(I)cc1)C(=O)NCC(N)C(=O)c1ccccc1 (stereo unspecified)	.	-	.	.	-	-	.	.
CCOc1cccc(/C(O)=C2/C(=O)C(=O)N(Cc3cccnc3)C2c2ccco2)c1 (stereo unspecified)	-	-	-	-	-	-	.	.
NC(=O)C1CCN(C2=C(Cl)C(=O)c3ccccc3C2=O)CC1	6.3µM	?	-	?	2.8µM	-	42	21	GALK inh confirm=19µM;Redox cycling=24µM;HEK293 tox=?
O=C(O)c1ccc(N=Nc2c(O)ccc3ncccc23)cc1	2.8µM	?	?	5µM	4µM	28µM	34	15	Pol kappa inh-2=11
O=C(O)CCCCCN1C(=O)/C(=C/c2cn(-c3ccccc3)nc2-c2cccs2)SC1=S	?	-	?	.	?	?	34	.	Pol kappa inh-2=?
